From PubChem BioAssay AID1159580 (chemical genetic matrix, 2015)
Screen size: about 5,500 compounds; about 2,000 (36%) were called active. Not shown: some 18% with an inconclusive outcome. No stated cut-off is given here; in the data, active means normalized growth mostly below about 0.91 (no sharp cut-off); inconclusive means no clear call, values can overlap the other calls; inactive means mostly above about 0.92. The list shows a part of the results.

Assay: chemical genetic growth profiling, strain panel (AID 1159580);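 further: tested at 20 µM; growth read once vehicle control cultures reached saturation at 30 °C; 1 = growth at the plate median or of vehicle wells; lower values mean less growth of the strain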
Conditions: growth OD
[1] = S. cerevisiae deletion strains, locus YAL013W, strain DEP1, active compounds read low
[2] = S. cerevisiae deletion strains, locus YDR150W, strain NUM1, active compounds read low
[3] = S. cerevisiae deletion strains, locus YHR030C, strain SLT2, active compounds read low
[4] = S. cerevisiae deletion strains, locus YJR075W, strain HOC1, active compounds read low
[5] = S. cerevisiae deletion strains, locus YPL055C, strain LGE1, active compounds read low
[6] = S. cerevisiae deletion strains, locus YPL241C, strain CIN2, active compounds read low
[7] = S. cerevisiae deletion strains, locus YHR079C, strain IRE1, active compounds read low
[8] = S. cerevisiae deletion strains, locus YJL095W, strain BCK1, active compounds read low
[9] = S. cerevisiae deletion strains, locus YJR066W, strain TOR1, active compounds read low
[10] = S. cerevisiae deletion strains, locus YLR113W, strain HOG1, active compounds read low
[11] = S. cerevisiae deletion strains, locus YNL183C, strain NPR1, active compounds read low
[12] = S. cerevisiae deletion strains, locus YOR231W, strain MKK1, active compounds read low
[13] = S. cerevisiae deletion strains, locus YPL256C, strain CLN2, active compounds read low

Measured: normalized growth

CC(=O)Nc1ccc(S(=O)(=O)NC2Cc3ccccc3C2)cc1
inactive: [1] 1.01 | S. cerevisiae deletion strains, locus YBR229C, strain ROT2, active compounds read low 1.01 | S. cerevisiae deletion strains, locus YDL101C, strain DUN1, active compounds read low 0.98 | [2] 0.949 | S. cerevisiae deletion strains, locus YEL061C, strain CIN8, active compounds read low 1.01 | S. cerevisiae deletion strains, locus YGR078C, strain PAC10, active compounds read low 1 | [3] 1.06 | S. cerevisiae deletion strains, locus YHR087W, strain rtc3, active compounds read low 1 | S. cerevisiae deletion strains, locus YJR043C, strain POL32, active compounds read low 1 | [4] 0.996 | S. cerevisiae deletion strains, locus YKL190W, strain CNB1, active compounds read low 1.01 | S. cerevisiae deletion strains, locus YLR039C, strain RIC1, active compounds read low 1.04 | S. cerevisiae deletion strains, locus YLR058C, strain SHM2 (second series), active compounds read low 1.01 | S. cerevisiae deletion strains, locus YLR085C, strain ARP6, active compounds read low 1.05 | S. cerevisiae deletion strains, locus YLR262C, strain YPT6, active compounds read low 1.03 | S. cerevisiae deletion strains, locus YML094W, strain GIM5, active compounds read low 1.02 | S. cerevisiae deletion strains, locus YMR219W, strain ESC1, active compounds read low 1.01 | S. cerevisiae deletion strains, locus YMR263W, strain SAP30, active compounds read low 0.994 | S. cerevisiae deletion strains, locus YNL153C, strain GIM3, active compounds read low 1.02 | S. cerevisiae deletion strains, locus YNL298W, strain CLA4 (second series), active compounds read low 1.04 | S. cerevisiae deletion strains, locus YNL322C, strain KRE1, active compounds read low 1.01 | S. cerevisiae deletion strains, locus YNR030W, strain Alg12, active compounds read low 1.03 | S. cerevisiae deletion strains, locus YOL006C, strain TOP1, active compounds read low 1.08 | [5] 0.966 | [6] 1.02 | S. cerevisiae deletion strains, locus YPR135W, strain CTF4, active compounds read low 1.02 | S. cerevisiae strains, strain wild type, active compounds read low 1.01

CCCCS(=N)(=O)CCC(N)C(=O)O (stereo unspecified)
inactive: [1] 0.993 | S. cerevisiae deletion strains, locus YAL021C, strain ccr4, active compounds read low 0.983 | S. cerevisiae deletion strains, locus YAL026C, strain drs2, active compounds read low 1 | S. cerevisiae deletion strains, locus YAL030W, strain snc1, active compounds read low 0.997 | S. cerevisiae deletion strains, locus YAL040C, strain CLN3, active compounds read low 0.993 | S. cerevisiae deletion strains, locus YBL061C, strain skt5, active compounds read low 0.999 | S. cerevisiae deletion strains, locus YBR009C, strain hhf1, active compounds read low 1.02 | S. cerevisiae deletion strains, locus YBR023C, strain chs3, active compounds read low 0.997 | S. cerevisiae deletion strains, locus YBR171W, strain sec66, active compounds read low 0.999 | S. cerevisiae deletion strains, locus YBR231C, strain swc5, active compounds read low 0.998 | S. cerevisiae deletion strains, locus YBR279W, strain paf1, active compounds read low 0.993 | S. cerevisiae deletion strains, locus YCL011C, strain gbp2, active compounds read low 0.988 | S. cerevisiae deletion strains, locus YCL016C, strain dcc1, active compounds read low 1 | S. cerevisiae deletion strains, locus YCL061C, strain MRC1 (second series), active compounds read low 0.997 | S. cerevisiae deletion strains, locus YCL061C, strain MRC1, active compounds read low 0.993 | S. cerevisiae deletion strains, locus YCL069W, strain vba3, active compounds read low 0.992 | S. cerevisiae deletion strains, locus YCR088W, strain abp1, active compounds read low 0.992 | S. cerevisiae deletion strains, locus YDL005C, strain med2, active compounds read low 0.984 | S. cerevisiae deletion strains, locus YDL040C, strain nat1, active compounds read low 0.994 | S. cerevisiae deletion strains, locus YDR001C, strain nth1, active compounds read low 0.99 | S. cerevisiae deletion strains, locus YDR069C, strain doa4, active compounds read low 1.01 | S. cerevisiae deletion strains, locus YDR137W, strain rgp1, active compounds read low 0.973 | [2] 1.01 | S. cerevisiae deletion strains, locus YDR159W, strain sac3, active compounds read low 1.02 | S. cerevisiae deletion strains, locus YDR195W, strain ref2 0.994 | S. cerevisiae deletion strains, locus YDR297W, strain sur2, active compounds read low 0.993 | S. cerevisiae deletion strains, locus YDR334W, strain swr1, active compounds read low 0.987 | S. cerevisiae deletion strains, locus YDR335W, strain msn5, active compounds read low 0.99 | S. cerevisiae deletion strains, locus YDR363W, strain ESC2, active compounds read low 0.992 | S. cerevisiae deletion strains, locus YDR392W, strain spt3, active compounds read low 0.976 | S. cerevisiae deletion strains, locus YEL003W, strain gim4, active compounds read low 0.994 | S. cerevisiae deletion strains, locus YEL037C, strain rad23, active compounds read low 0.99 | S. cerevisiae deletion strains, locus YEL061C, strain CIN8 (second series), active compounds read low 0.99 | S. cerevisiae deletion strains, locus YER002W, strain NOP16, active compounds read low 0.979 | S. cerevisiae deletion strains, locus YER015W, strain faa2, active compounds read low 0.996 | S. cerevisiae deletion strains, locus YER016W, strain bim1, active compounds read low 0.996 | S. cerevisiae deletion strains, locus YER111C, strain swi4, active compounds read low 0.983 | S. cerevisiae deletion strains, locus YER155C, strain BEM2 (second series), active compounds read low 1.01 | S. cerevisiae deletion strains, locus YFR010W, strain ubp6, active compounds read low 0.999 | S. cerevisiae deletion strains, locus YGL167C, strain pmr1, active compounds read low 1 | S. cerevisiae deletion strains, locus YGL173C, strain kem1, active compounds read low 1 | S. cerevisiae deletion strains, locus YGL227W, strain vid30, active compounds read low 0.984 | S. cerevisiae deletion strains, locus YGL240W, strain doc1, active compounds read low 1.01 | S. cerevisiae deletion strains, locus YGL253W, strain hxk2, active compounds read low 1 | S. cerevisiae deletion strains, locus YGR229C, strain SMI1, active compounds read low 0.955 | S. cerevisiae deletion strains, locus YHR013C, strain ard1, active compounds read low 0.979 | S. cerevisiae deletion strains, locus YHR027C, strain rpn1, active compounds read low 0.99 | [3] 0.981 | [7] 0.98 | S. cerevisiae deletion strains, locus YHR142W, strain chs7, active compounds read low 0.979 | S. cerevisiae deletion strains, locus YJL092W, strain hpr5, active compounds read low 1 | S. cerevisiae deletion strains, locus YJL095W, strain BCK1 (second series), active compounds read low 0.995 | [8] 0.983 | S. cerevisiae deletion strains, locus YJL115W, strain asf1, active compounds read low 0.996 | S. cerevisiae deletion strains, locus YJL129C, strain trk1, active compounds read low 0.986 | S. cerevisiae deletion strains, locus YJL154C, strain vps35, active compounds read low 0.993 | S. cerevisiae deletion strains, locus YJL164C, strain tpk1, active compounds read low 0.996 | S. cerevisiae deletion strains, locus YJL166W, strain qcr8, active compounds read low 1 | S. cerevisiae deletion strains, locus YJL187C, strain SWE1, active compounds read low 0.994 | [9] 0.9 | [4] 1 | S. cerevisiae deletion strains, locus YKL160W, strain elf1, active compounds read low 0.997 | S. cerevisiae deletion strains, locus YKR026C, strain gcn3, active compounds read low 0.986 | S. cerevisiae deletion strains, locus YKR091W, strain srl3, active compounds read low 0.988 | S. cerevisiae deletion strains, locus YLL001W, strain dnm1, active compounds read low 0.993 | S. cerevisiae deletion strains, locus YLL026W, active compounds read low 0.993 | S. cerevisiae deletion strains, locus YLL041C, strain sdh2, active compounds read low 0.988 | S. cerevisiae deletion strains, locus YLR027C, strain aat2, active compounds read low 0.993 | [10] 0.99 | S. cerevisiae deletion strains, locus YLR221C, strain rsa3, active compounds read low 0.986 | S. cerevisiae deletion strains, locus YLR258W, strain gsy2, active compounds read low 1 | S. cerevisiae deletion strains, locus YLR262C, strain YPT6 (second series), active compounds read low 0.998 | S. cerevisiae deletion strains, locus YLR320W, strain mms22, active compounds read low 0.99 | S. cerevisiae deletion strains, locus YLR342W, strain FKS1, active compounds read low 0.993 | S. cerevisiae deletion strains, locus YLR357W, strain rsc2, active compounds read low 1 | S. cerevisiae deletion strains, locus YLR370C, strain arc18, active compounds read low 0.99 | S. cerevisiae deletion strains, locus YLR384C, strain iki3, active compounds read low 1.01 | S. cerevisiae deletion strains, locus YML120C, strain ndi1, active compounds read low 0.983 | S. cerevisiae deletion strains, locus YMR058W, strain fet3, active compounds read low 0.999 | S. cerevisiae deletion strains, locus YMR125W, strain sto1, active compounds read low 0.99 | S. cerevisiae deletion strains, locus YMR129W, active compounds read low 0.959 | S. cerevisiae deletion strains, locus YMR205C, strain PFK2, active compounds read low 1.02 | S. cerevisiae deletion strains, locus YMR231W, strain pep5, active compounds read low 0.997 | S. cerevisiae deletion strains, locus YMR307W, strain GAS1, active compounds read low 1.01 | S. cerevisiae deletion strains, locus YNL071W, strain lat1, active compounds read low 0.982 | S. cerevisiae deletion strains, locus YNL128W, strain TEP1, active compounds read low 0.991 | S. cerevisiae deletion strains, locus YNL175C, strain NOP13, active compounds read low 0.97 | [11] 0.929 | S. cerevisiae deletion strains, locus YNL197C, strain WHI3, active compounds read low 0.94 | S. cerevisiae deletion strains, locus YNL209W, strain ssb2, active compounds read low 0.991 | S. cerevisiae deletion strains, locus YNL224C, strain SQS1, active compounds read low 0.986 | S. cerevisiae deletion strains, locus YNL248C, strain rpa49, active compounds read low 0.991 | S. cerevisiae deletion strains, locus YNL322C, strain KRE1 (second series), active compounds read low 0.998 | S. cerevisiae deletion strains, locus YNR049C, strain mso1, active compounds read low 0.994 | S. cerevisiae deletion strains, locus YOR001W, strain rrp6, active compounds read low 0.974 | S. cerevisiae deletion strains, locus YOR070C, strain gyp1, active compounds read low 0.99 | S. cerevisiae deletion strains, locus YOR080W, strain dia2, active compounds read low 0.99 | S. cerevisiae deletion strains, locus YOR083W, strain WHI5 (second series), active compounds read low 0.95 | S. cerevisiae deletion strains, locus YOR083W, strain WHI5, active compounds read low 1 | S. cerevisiae deletion strains, locus YOR106W, strain vam3, active compounds read low 1.01 | [12] 0.988 | S. cerevisiae deletion strains, locus YOR265W, strain rbl2, active compounds read low 0.989 | S. cerevisiae deletion strains, locus YOR270C, strain vph1, active compounds read low 0.99 | S. cerevisiae deletion strains, locus YOR290C, strain snf2, active compounds read low 0.949 | S. cerevisiae deletion strains, locus YPL051W, strain arl3, active compounds read low 0.992 | [5] 0.999 | S. cerevisiae deletion strains, locus YPL078C, strain atp4, active compounds read low 0.994 | S. cerevisiae deletion strains, locus YPL106C, strain sse1, active compounds read low 0.991 | S. cerevisiae deletion strains, locus YPL240C, strain hsp82, active compounds read low 0.998 | [6] 0.998 | [13] 0.988

CCSCCC(N)C(=O)O (stereo unspecified)
inactive: [3] 1.06 | [7] 1.05 | [8] 1.04 | [9] 1.01 | [10] 1.04 | [11] 1.02 | [12] 1.03 | [13] 1.05
